# Results: PubChem BioAssay (EPA / NIEHS)
# Values joined by “and” are separate entries in the source; they are usually repeats but may differ in a detail not shown here. Identical values can stand only once. Inconclusive results are not listed. The source holds several records for some structures; these can differ, active in one and inactive in another. Active and inactive are the calls of the source. How the source made its calls: active means hit-call score of the fitted dose curve at least 0.9, where 1 is the maximum; inconclusive means response in the unintended direction; inactive means score below 0.9.
# Molecular target: Retinoic acid receptor RXR-alpha (Homo sapiens) (UniProt P19793)
# Test: OT_NURR1_NURR1RXRa_1440: Odyssey Thera (OT) 24-hour HEK293T Protein Complementation Assay for Nurr1/retinoid X receptor (RXR) (AID 2283386)
# Description: OT_NURR1_NURR1RXRa_1440 is a cell-based assay that uses HEK293T, a human kidney cell line, with measurements taken at 24 hours after chemical dosing in a 384-well plate.OT_NURR1_NURR1RXRa_1440 is one of one assay component(s) measured or calculated from the OT_NURR1_NURR1RXRa_1440 assay. It is designed to make measurements of protein fragment complementation, a form of binding reporter, as detected with fluorescence intensity signals by Protein-fragment Complementation technology.Data from the assay component OT_NURR1_NURR1RXRa_1440 was analyzed into 1 assay endpoint. This assay endpoint, OT_NURR1_NURR1RXRa_1440, was analyzed in the positive analysis fitting direction relative to DMSO as the negative control and baseline of activity. Using a type of binding reporter, measures of receptor for gain-of-signal activity can be used to understand the binding at the pathway-level as they relate to the gene RXRA. Furthermore, this assay endpoint can be referred to as a primary readout, because the performed assay has only produced 1 assay endpoint. To generalize the intended target to other relatable targets, this assay endpoint is annotated to the nuclear receptor intended target family, where the subfamily is non-steroidal.
# Protein-fragment complementation assay, or PCA, is a method for the identification and quantification of protein-protein interactions. In the PCA, the proteins of interest ("bait" and "prey") are each covalently linked to fragments of a third protein (e.g. DHFR, which acts as a "reporter"). Interaction between the bait and the prey proteins brings the fragments of the reporter protein in close proximity to allow them to form a functional reporter protein whose activity can be measured.
# Retinoic acid receptor RXR-alpha (Homo sapiens), sequence (P19793 whole entry, looked up): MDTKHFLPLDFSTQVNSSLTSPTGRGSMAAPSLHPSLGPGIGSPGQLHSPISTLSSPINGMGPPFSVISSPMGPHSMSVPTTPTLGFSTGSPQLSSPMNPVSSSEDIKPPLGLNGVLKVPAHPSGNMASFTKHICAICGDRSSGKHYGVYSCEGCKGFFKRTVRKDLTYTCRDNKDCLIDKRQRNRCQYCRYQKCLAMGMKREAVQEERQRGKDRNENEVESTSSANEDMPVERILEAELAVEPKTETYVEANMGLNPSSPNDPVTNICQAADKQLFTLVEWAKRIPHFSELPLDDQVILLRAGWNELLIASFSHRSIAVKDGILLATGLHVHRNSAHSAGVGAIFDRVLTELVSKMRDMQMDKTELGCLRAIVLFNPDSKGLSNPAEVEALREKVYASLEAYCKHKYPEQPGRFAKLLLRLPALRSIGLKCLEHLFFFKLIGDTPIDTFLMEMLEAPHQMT
Structure (SMILES),outcome,AC50
CC(C)COC(=O)CCCCC(=O)OCC(C)C,inactive,–
O=C(NS(=O)(=O)/C=C/c1cccs1)c1ccc(F)cc1Br,–,17.3 µM (active)
CCCCCCCC(=O)OC,inactive,–
Cc1ccc(C(C)(C)C)c(O)c1,inactive,78.7 µM (active)
CCCCCCCCCCCCCCCCO,inactive,–
CC(=O)[C@@]1(O)CC[C@H]2[C@@H]3CCC4=CC(=O)CC[C@]4(C)[C@H]3CC[C@@]21C,inactive,–
NCCOCCOCCN,inactive,–
CC(C)c1cccc(C(C)C)c1,inactive,–
O=C1NC(=O)C(c2ccccc2)(c2ccccc2)N1,inactive,–
NC1CCCCC1,inactive,–
COC(=O)CCCC(=O)OC,inactive,–
S=c1[nH]c2ccccc2s1,inactive,–
CC(C)(C)c1ccccc1,inactive,–
CCc1nc(N)nc(N)c1-c1ccc(Cl)cc1,inactive,–
CC(=O)OCC(COC(C)=O)OC(C)=O,inactive,–
CN(C)CCCN(C)CCCN(C)C,inactive,–
O=C(Oc1ccccc1)c1cccc(C(=O)Oc2ccccc2)c1,inactive,69.2 µM (active)
COc1ccc(C(=O)Nc2nc3ccccc3c(NCc3ccccc3)c2C#N)cc1,inactive,–
CC(=O)S[C@H](C(=O)N[C@H]1Cc2ccccc2[C@H]2CCC[C@@H](C(=O)O)N2C1=O)C(C)C,inactive,–

Structure (SMILES),outcome,AC50
CN(C)C(=O)NC1(c2ccccc2)CCN(CC[C@@]2(c3ccc(F)c(F)c3)CN(C(=O)c3ccccc3)CCO2)CC1,inactive,–
CCCCCCC(C=O)=Cc1ccccc1,inactive,–
CCCC[C@H]1CN(CC2CCOCC2)C(=O)OC12CCN(C1(C)CCN(C(=O)c3c(C)ncnc3C)CC1)CC2,inactive,–
Nc1nc(Cl)nc2c1ncn2[C@H]1C[C@H](O)[C@@H](CO)O1,–,46.7 µM (active) and 44.1 µM (active)
CCCC(=O)O,inactive,–
NC(=Nc1ccccc1)Nc1ccccc1,–,11.6 µM (active)
CCC(C)N(C)C(=O)c1cc2ccccc2c(-c2ccccc2Cl)n1 (stereo not given),inactive,–
CCCCc1nc2cccnc2n1Cc1ccc(-c2ccccc2-c2nnn[nH]2)cc1,–,7.85 µM (active)
COC(=O)CCC(=O)OC,inactive,–
CCOCCOCCO,inactive,–
Cn1cnc2c1c(=O)[nH]c(=O)n2C,inactive,–
CCCCC(CC)COP(=O)(OCC(CC)CCCC)OCC(CC)CCCC (stereo not given),inactive,76.1 µM (active)
CC(C)c1cccc(C(C)C)c1NC(=O)NS(=O)(=O)c1cc(C(C)(C)O)co1,inactive,–
CCCCC(CC)COC(=O)CCCCCCCC(=O)OCC(CC)CCCC (stereo not given),inactive,–
CC(=O)CC(c1ccccc1)c1c(O)c2ccccc2oc1=O (stereo not given),inactive,–
O=C1CCCCC1,inactive,–
CC(=O)OC1CC(C)OC(C)O1 (stereo not given),inactive,–
CC(C)OC(=O)C(C)(C)Oc1ccc(C(=O)c2ccc(Cl)cc2)cc1,inactive,–
